Here are results for 15 compounds from PubChem BioAssay (NCI).

The panel holds about 83,000 compounds, 20% with a hit somewhere; the sample as a whole holds those more often.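 96-well plates, one dose, 48 hours. Percent growth reported; active if below 10.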 Unmarked numbers belong to inactive results. Active and inactive are the calls of the source.

This assay deals with SK-MEL-28 melanoma. Nature of the assay: NCI-60 one-dose screen, 48 h (100 = growth as untreated, 0 = no growth, -100 = all killed). The following applies: 10 µM unless noted.
In the case of `O=C(CCCCC(=O)N/N=C\c1ccccc1O)N/N=C\c1ccccc1O`, the growth is 48.3%. In the case of `O=c1ccccc(-c2ccc(Br)cc2)c1O` it was 23.2%; in that of `Cc1cc2nc(NC(=O)CN3CCN(CCN4C(=O)c5cccc6cccc(c56)C4=O)CC3)sc2cc1C`, 106%. The value for `COc1cc(C(=O)/C=C/c2cccnc2Nc2ccc(Cl)cc2)cc(OC)c1OC` was -80.4% (active); that for `COc1cc(/C=C/C(=O)Nc2cccnc2Nc2ccc(F)cc2)cc(OC)c1OC` was 103%; that for `COc1cc(-c2nn(-c3ccc(Br)cc3)cc2C(=O)O)ccc1O` was 119%. As for `CCCCCC(=O)Oc1ccc(/C(=C(\C)c2ccc(OC)cc2)c2ccc(OCCN3CCCCC3)cc2)cc1`, the growth was 27.6%. Regarding `COC(=O)[C@@H]1CCCN1C(=O)[C@@H]1CCCN1C(=O)[C@H](Cc1ccccc1)NC(=S)Nc1cc(C(F)(F)F)cc(C(F)(F)F)c1`, the growth is 85.3%. On to `O=[N+]([O-])c1ccccc1/C=N\NC(=S)N/N=C/c1ccccc1[N+](=O)[O-]`, for which the growth is 78.2%. The value for `O=[N+]([O-])c1ccc2c(c1)Cc1cc(F)ccc1-2` was 107%; that for `CC[N+](CC)=c1sc2c(s1)C(c1ccc(Cl)cc1)Oc1ccc(Cl)cc1-2` (stereo not given) was 18%; that for `Clc1ccc2c(NCCCCNc3nc(N4CCOCC4)nc4ccccc34)ccnc2c1` was 119%.

Regarding `CCc1c(Nc2ccccc2C)nc(N)[nH]c1=O`, the growth is 112%. As for `CCNc1ncnc2c1cnn2C1CCCO1` (stereo not given), the growth is 107%.

For `CC(O)CN(CC(C)O)c1ccc2c(c1)Cc1cc([N+](=O)[O-])ccc1-2` (stereo not given), the growth is 109%.
